# Screening results (PubChem)
# OvCa metastasis = ovarian cancer metastasis inhibition, 3D TME model; SKOV3ip1-GFP adhesion/invasion on 3D omental model, fluorescence; Potency, µM (top dose mostly 45.8 µM), for the others: top-dose activity change, negative = inhibition, hits mostly inhibitors; actives 0.1% (n = 46,000);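 note: potency is the fitted concentration of half-maximal effect; plate controls were DMSO wells for no effect and tomatine positive control wells for full effect; nearly all actives have a fitted effect of over 65% in size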
#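 Primary human omental fibroblast/mesothelial 3D culture pre-formed 48 h. SKOV3ip1-GFP cells added with compounds (0.36-46 umol/L), incubated 2 h RT/16 h 37 C, fixed; GFP cells quantified at 488/509 nm.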
# GALC G270D up = raises human GALC G270D mutant activity in cells; Potency, µM (series often up to 57.5 µM), actives largely listed as activators; actives 0.1% (n = 45,000); 145M-Twi-hGALC-G270D cells (Twitcher mouse brain line with human GALC G270D), HMU-beta-Gal fluorescence, 48 h; P54803; note: potency is the fitted concentration of half-maximal effect; 0% is about no effect; nearly all actives have a fitted effect of over 65% in size
#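 Fluorescence readout: HMU-β-gal cleavage by mutant GALC (0.1 mM final, citrate/phosphate pH 5.2 with 1 mg/mL taurocholate), stopped with carbonate/bicarbonate plus Triton X-100. Cells: murine Twitcher 145M-Twi expressing human G270D GALC; qHTS for activators.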
# FH mod = Identification of activators of human fumarate hydratase by quantitative high-throughput screening. FH coupled MDH/diaphorase resazurin fluorescence, 15 min. Potency, µM (highest dose often 79.9 µM), for inactives: at the top dose activity change, negative = inhibition, usual class: inhibitors. actives 0.22% (n = 54,000). AID 1347055, 2019; note: potency is the fitted concentration of half-maximal effect; % is set by controls: 0 for no effect and ±100 for the full control effect; the screen sought activators but most active calls are inhibition curves; nearly all actives have a fitted effect of over 45% in size
# DRV1 agonist = activates human resolvin D1 receptor GPR32; activation, % at 76.9 µM; AID 1346428; O75388; CHO-K1 GPR32 beta-arrestin PathHunter luminescence, 90 min; zero percent set by DMSO-only wells; actives 2.5% (n = 48,000);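 active = activation of at least 60% and not above a set upper limit, about 1 call in 100 departs from these limits; inconclusive = activation of 40% to 60%, or above that upper limit; inactive = activation under 40%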; note: 0% is about no effect
# Target sequence (O75388 whole entry, looked up): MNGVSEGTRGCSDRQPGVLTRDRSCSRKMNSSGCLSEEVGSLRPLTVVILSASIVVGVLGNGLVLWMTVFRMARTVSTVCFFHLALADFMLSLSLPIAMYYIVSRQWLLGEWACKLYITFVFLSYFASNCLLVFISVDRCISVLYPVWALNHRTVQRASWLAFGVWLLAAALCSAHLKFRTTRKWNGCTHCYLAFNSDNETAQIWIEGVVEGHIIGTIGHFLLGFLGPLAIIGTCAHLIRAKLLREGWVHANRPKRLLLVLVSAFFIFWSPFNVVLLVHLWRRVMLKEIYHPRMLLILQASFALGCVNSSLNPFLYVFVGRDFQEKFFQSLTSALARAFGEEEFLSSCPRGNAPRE
#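 Agonism was scored as beta-arrestin recruitment to ProLink-fused GPR32 in stably transfected CHO-K1 cells, giving a chemiluminescent beta-Gal signal; compounds were incubated 90 min at 37 °C.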
# * = called active by the depositor; i = inactive; ? = inconclusive; · = no result shown; [ ] = another dose, or the depositor's remark. A selection: hits, their analogues and other compounds. The true share with any hit is near 2.9%. Unless noted, calls come from the whole dose curve; as a rule, active = well fitted curve in the direction sought with a large enough effect; inconclusive = small, poorly fitted or top-dose-only effect, or another doubt; inactive = no such curve, though single readings can be large; an effect the other way counts as inactive or inconclusive.
SMILES,OvCa metastasis,GALC G270D up,FH mod,DRV1 agonist
O=C(Cn1c(=O)nc(-c2ccccc2)c2cc(Cl)ccc21)NCCCc1ccccc1,-15.9%,i,-8.9%,94.2*
COc1ccc(-c2nnc(SCC(=O)N3CCC(C)CC3)o2)cc1,0.0%,i,-8.2%,78.0*
FC(F)(F)c1cccc(Nc2nc3nonc3nc2Nc2ccc(Cl)cc2)c1,10µM*,i,?,-23.3
CC1(C(=O)O)CCCC2(C)C3CCC4CC3(CCC12)CC4(O)CO (configuration not stated),·,·,1.4%[53.3 µM],·
C=C[C@H]1[C@H](O[C@@H]2O[C@H](CO)[C@@H](O)[C@H](O)[C@H]2O)OC=C(C(=O)OC)[C@H]1C[C@@H]1c2cc(O)c(O)cc2CCN1C(C)=O,·,·,7.5%[20.6 µM],·
COc1cccc(CNC(=O)Cn2c(=O)oc3cc(S(=O)(=O)N4CCCCCC4)ccc32)c1,-2.5%,i,-6.2%,75.9*
CC1=C(c2ccc(NC(=O)c3c(F)cccc3F)cc2)CN(c2nccs2)CC1,·,·,-15.6%,·
COc1ccc(NC(=O)CN(C)S(=O)(=O)c2ccc3[nH]c4c(c3c2)CCCC4)cc1OC,i,i,-18.5%,3.5
Cc1cc(-c2ccc(/C=C3\SC(=Nc4ccc(Cl)c(C(=O)O)c4)NC3=O)o2)c([N+](=O)[O-])cc1C,·,·,25.1µM*,·
COc1ccc(CCNc2ncnc3c2cnn3-c2ccc(C)c(Cl)c2)cc1,5.0%,i,-15.0%,?
CCN1CCC(N(Cc2ccc3c(c2)OCO3)C(=O)Nc2ccc(Br)c(C)c2)CC1,?,i,-4.7%,80.0*
Cc1ccc(CNc2ncnc3c2cnn3-c2ccc(C)cc2C)cc1,-14.4%,i,?,61.2*
Cc1cc(O)c2ccccc2c1O,·,i,?,80.6*
COc1cc(NC(=O)c2nnn(Cc3ccc(F)cc3)c2N)cc(OC)c1,i,i,2.0%,79.4*
O=C(O)C1(c2ccc(-c3ccc(Cl)c(Cl)c3)c(F)c2)CC1,·,·,-2.1%,·
CCCCOc1cccc(C(=O)Nc2ccc3oc(-c4cccnc4)nc3c2)c1,4.6%,i,-11.4%,12.0
O=C(O)[C@@H]1C[C@H]2C[C@@H](CCc3nn[nH]n3)CC[C@H]2CN1,·,·,6.2%,·
CC(C)c1cccc(C(C)C)c1NC(=O)Nc1ccc(Sc2ccc([N+](=O)[O-])cc2)cc1,·,·,-5.8%,·
O=C(NCC1(N2CCN(c3ccccc3)CC2)CCOCC1)c1cccnc1Sc1ccccc1,·,·,2.7%,·
CCN1CCN(c2ncnc3c2cnn3-c2ccc(C)c(Cl)c2)CC1,i,i,-11.5%,11.6
COc1cccc(NC(=O)CSc2c3c(nc4ccccc24)CCCC3)c1,11.2µM*,i,-12.0%,37.9
CC(C)(C)Oc1ccc(OCC2Cc3ccccc3CN2C(=O)c2cccc3ccccc23)cc1 (configuration not stated),·,·,-20.0%,·
COc1ccccc1-c1nc(CNC(=O)Nc2ccccc2)c(C)o1,4.6%,i,-3.5%,23.0
O=C(Nc1ccccc1F)c1ccc(Cn2nc(N3CCN(c4ccccc4)CC3)ccc2=O)o1,4.3%,i,-10.4%,90.1*
Cc1cc(C)cc(N(CC(=O)Nc2ccc(C)cc2Cl)S(=O)(=O)c2c(C)[nH]c(=O)[nH]c2=O)c1,-2.2%,i,-16.3%,78.6*
SMILES,OvCa metastasis,GALC G270D up,FH mod,DRV1 agonist
Cc1ccc(Nc2nc(N)nc(CSc3nc4ccccc4s3)n2)cc1,i,i,-21.3%,82.9*
CC1(C)CC2C(C1)C1(C)CCC13OC3(CO)C2O (configuration not stated),·,·,0.3%,·
CN1CCN(c2ccc(Nc3cc(-c4cccc(-n5ccc6cc(C7CC7)cc(F)c6c5=O)c4CO)cn(C)c3=O)nc2)CC1,·,·,20.9%,·
CC(=O)O[C@@H]1[C@@H](O)[C@H](O[C@@H]2[C@@H](O)[C@@H](O)[C@H](O[C@H]3[C@H](O[C@H]4[C@H](O[C@H]5CC[C@@]6(C)C(CC[C@]7(C)C6CC=C6[C@@H]8CC(C)(C)CC[C@]8(C(=O)O)CC[C@]67C)[C@]5(C)CO)O[C@H](CO)[C@@H](O)[C@@H]4O)OC[C@@H](O)[C@@H]3O)O[C@H]2C)OC[C@H]1O (some centres not stated),·,·,2.8%[20.6 µM],·
Cc1ccc(NC(=O)CSc2c3c(nc4ccccc24)CCCC3)cc1F,-22.6%,i,-21.4%,64.6*
Cc1ccc(CN2COc3ccc4c(C)cc(=O)oc4c3C2)cc1,-31.6%,25.1µM*,-4.3%,5.0
COc1ccc(CCNc2ncnc3c2cnn3-c2cc(Cl)ccc2C)cc1,?,i,-19.8%,47.5
COc1ccc(NC(=O)CCCN2C(=O)C(c3ccccc3)Oc3cccnc32)cc1OC (configuration not stated),-12.4%,i,-5.7%,76.2*
COc1ccc(Nc2nc(N)nc(CSc3nc4ccccc4s3)n2)cc1,i,i,?,?
O=C(NS(=O)(=O)c1ccc(Br)s1)c1ccc(Cl)cc1Cl,·,·,7.4%,·
Cc1c(Cl)cccc1-n1nc(C)c2c(C)cc(=O)n(CC(=O)NCc3ccccc3)c21,i,i,-13.9%,-7.1
CCOC(=O)c1ccc(NC(=O)c2cnc(N3CCCC3)nc2C)cc1,1.6%,i,-5.0%,96.4*
Cc1ccc(CNC(=O)Cc2csc3ccccc23)cc1,0.7%,i,-7.8%,85.4*
Cc1ccc(-n2ncc3c(NCCc4ccccc4)ncnc32)cc1Cl,0.9%,i,-14.8%,117.2*
Cc1ccc(-n2ncc3c(NCCc4ccccc4)ncnc32)cc1,i,i,-3.0%,93.5*
CC1=CC2(O)/C=C/C(C)(O)CC(O)/C=C/C(=O)OC23C(=O)NC(CC(C)C)C3C1C (configuration not stated),·,·,6.4%[53.3 µM],·
O=c1cc(-c2ccccc2)c2ccc3c(c2o1)CN(Cc1ccccc1)CO3,-0.6%,i,2.2%,-13.2
O=C(Cn1c(=O)nc(-c2ccccc2)c2cc(Cl)ccc21)NCCc1ccccc1,10.9%,i,-7.3%,-9.5
CC(CO[C@@H]1O[C@H](COC(=O)/C=C/c2ccc(O)c(O)c2)[C@@H](O)[C@H](O)[C@H]1O)C1(O)COC(=O)C1 (some centres not stated),·,·,-1.6%[53.3 µM],·
COc1ccc(Nc2c(-c3ccc(Cl)cc3)nc3cnccn23)cc1OC,9.8%,i,-28.2%,97.5*
O=C1NC(=O)/C(=C/c2ccc(-c3ccc(F)cc3O)o2)S1,·,·,?,62.4*
Cc1ccccc1-c1nc(CN2CCCC(C(=O)NCc3ccc(Cl)cc3)C2)c(C)o1 (configuration not stated),i,i,-24.4%,23.3
CCc1ccc(S(=O)(=O)Nc2ccc3c(c2)sc(=O)n3C)cc1,14.8%,i,-20.6%,-0.4
Cc1c(C(=O)OC2CCCCCC2)[nH]c2c1C(=O)CC(c1ccccc1)C2 (configuration not stated),-0.5%,i,1.3%,78.6*
COC1(c2sc3c(N4CCOCC4)nc(-c4cnc(N)nc4)nc3c2C)COC1,·,·,-4.9%,·
